S aureus helic – blocks Staphylococcus aureus DNA helicase; AID 485395; inhibition, % (no concentration beside the values); 120,000 compounds, 0.05% hits; purified S. aureus helicase, fluorescence unwinding assay; in the data active = inhibition above about 25%, passing the limit was not always enough
Sa growth 42C – blocks Staphylococcus aureus growth; S. aureus RN4220 growth, OD600, 20 h, 42 °C; active compounds read low; relative growth, % (no concentration beside the values); 170,000 compounds, 0.53% hits;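 active = relative growth at most 50% at the other temperature and 20+ points below 30 °C, or under 10% at both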
Numbers stand for hits; – = inactive; · = no result given; ! = not active in a repeat. This is one part of a sample in which hits are shown more often than they occur.

SMILES	S aureus helic	Sa growth 42C
CC(C)(NS(=O)(=O)c1cccs1)C(=O)O	–	–
O=C(NN1C(=O)/C(=C\C=C\c2ccco2)SC1=S)c1ccccc1O	–	–
O=C(CSc1nnc2c(n1)[nH]c1ccccc12)OCN1C(=O)c2ccccc2C1=O	–	–
Cc1ccccc1Cn1nnc2c(=O)[nH]c(C3CCN(C(=O)c4ccc(F)cc4)CC3)nc21	·	–
COC(=O)C1=C(O)/C(=C\c2ccccc2)N=C1C	–	–
CCCCCOc1ccc(C(=O)CCN2CCOCC2)cc1	–	12.7
Cc1ccc(CCNC(=O)c2ccc3c(c2)N(Cc2ccccc2)C(=O)c2ccccc2S3=O)cc1 (stereo not drawn)	·	–
O=C(Cc1ccccc1F)N1CCC(c2nc3c(nnn3Cc3ccc(F)cc3)c(=O)[nH]2)CC1	·	–
c1csc(CNC23CC4CC(CC(C4)C2)C3)c1	–	–
N#Cc1ccccc1OC(=O)CCN1C(=O)c2ccccc2C1=O	–	–
Cc1cccc(OC(=O)c2cc(-c3ccc4c(c3)OCCO4)on2)c1C	·	0.1
Cc1cc(C(=O)c2cccs2)c(N)s1	–	–
CCCC1CCC(c2ccc(C(=O)CCN(C)C)cc2)CC1 (stereo not drawn)	–	-0.5
c1ccc(-c2ncsc2-c2ccccc2)cc1	–	–
COc1ccc(-n2nnnc2SCSc2nnnn2-c2ccc(OC)cc2)cc1	–	–
CCn1ccc2cc(S(=O)(=O)N3CCC(C(=O)NCc4cccc(Cl)c4)CC3)ccc21	·	–
Cc1cccc2nc(-c3ccccn3)c(Nc3ccccc3)n12	·	–
Cc1ccc(C(c2c(O)ccc3ccccc23)N2CCOCC2)o1 (stereo not drawn)	–	-0.6
CCN(CC)c1ccc(C=C2C(=O)OC3(CCCC3)OC2=O)cc1	–	–
COc1cc(Cl)c(NC(=O)CN(C)S(=O)(=O)c2ccc3c(c2)CCCC(=O)N3)c(OC)c1	·	–
Clc1cc2c(c3ncccc13)OCN(CC1CCCO1)C2 (stereo not drawn)	–	1.0
COc1cccc(OC)c1Cn1nnc2c(=O)[nH]c(C3CCN(C(=O)c4ccccc4)CC3)nc21	·	–
O=C1OCCN1/N=C/c1ccc([N+](=O)[O-])o1	·	-0.9
Cc1c(C)[n+]([O-])c2ccc3c(non3O)c12	–	1.9
COC(=O)c1ccc2c(=O)[nH]c(COC(=O)c3ccc4c(c3)OCO4)nc2c1	–	–
SMILES	S aureus helic	Sa growth 42C
COc1cccc(OC)c1OCCNCc1ccco1	–	–
COc1ccc(/C=N/n2ncc3ccccc32)cc1	–	26.9
N=C1/C(=C/c2ccc(SC3CCCCC3)o2)C(=O)N=C2SC=CN12	–	8.4
C[C@H]1c2cccc(O)c2C(O)=C2C(=O)[C@]3(O)C(O)=C(C(N)=O)C(=O)[C@@H](N(C)C)[C@@H]3[C@@H](O)[C@@H]21	·	-0.6
CCCN1CCN(C(=O)Cn2c(-c3cccs3)cc3cc(F)ccc32)CC1	·	–
COc1cccc(Cn2nnc3c(=O)[nH]c(C4CCN(C(=O)c5ccccc5)CC4)nc32)c1	–	0.8
c1ccc2c(c1)N1CCN2CC1	–	–
CCN(CC)Cc1cc(C(C)C)c(O)c(C(C)C)c1	–	·
CCOC(=O)c1cc2ccc(OC(=O)c3ccco3)cc2oc1=O	–	–
O=C(CCN1C(=O)c2ccccc2C1=O)Oc1cccc2cccnc12	–	-0.6
CCOC(=O)Nc1ccc2c(c1)Nc1ccccc1S2	–	–
COc1ccc(OCCCn2ccnc2)cc1	–	–
CN(C)[C@@H]1C(=O)C(C(=O)NCN2CCCC2)=C(O)[C@@]2(O)C(=O)C3=C(O)c4c(O)cccc4[C@@](C)(O)[C@H]3C[C@@H]12	·	–
O=C(c1cccc(Cl)c1)N1CCC(c2nc3c(nnn3Cc3ccc(F)cc3F)c(=O)[nH]2)CC1	·	0.2
Cc1ccc(C(=O)OCC(=O)Nc2ccc(Cl)c(Cl)c2)s1	–	–
Nc1nnc(SCC(=O)N2c3ccccc3Sc3ccc(C(F)(F)F)cc32)s1	–	–
CCOC(=O)C1=C(N)Oc2ccccc2C1C(C#N)C#N (stereo not drawn)	·	–
O=C(Oc1ccc(Cl)cc1)c1cc(-c2ccc3c(c2)OCCO3)on1	·	–
COc1ccc(NC(=O)c2nc(S(C)(=O)=O)ncc2Cl)cc1Cl	–	–
COC(=O)C(Sc1c[nH]c2ccccc12)(C(F)(F)F)C(F)(F)F	–	0.0
CC1=NN(c2ccccc2)C(=O)C1=C(C)C	–	–
CCc1nnc(NC(=O)c2ccc(S(=O)(=O)N(C)c3ccccc3)cc2)o1	–	–
Cc1ccc(-c2nnc(NC(=O)c3ccc(S(=O)(=O)N4CCCC4)cc3)o2)c(C)c1	–	1.6
COc1ccc(NC(=O)CCS(=O)(=O)c2nc(-c3cccs3)cc(C(F)(F)F)n2)cc1	·	–
CCC(C)S(=O)(=O)c1oc(-c2ccc(F)cc2)nc1S(=O)(=O)c1ccc(F)cc1 (stereo not drawn)	·	14.8
SMILES	S aureus helic	Sa growth 42C
CNC(=O)c1ccccc1Sc1ccccc1COC(C)=O	·	–
CCC(=O)N(CCN1CCOCC1)Cc1cc2cc3c(cc2nc1Cl)OCO3	–	–
CC(CNC(=S)Nc1cccc(Cl)c1)CSc1ccc(Cl)cc1 (stereo not drawn)	–	-0.4
CSc1nc(-c2ccccc2)cn1-c1cccc(Cl)c1	–	–
Cc1ncc(NS(=O)(=O)c2ccc(NC(=O)NC3CCCCC3)cc2)c(C)n1	–	–
CC1=C/C(=N/Nc2nc3ccccc3[nH]2)CC(C)(C)C1	–	-0.4
O=C(Nc1cccc(C(F)(F)F)c1)c1ccc2snnc2c1	·	–
Oc1c(CN2CCOCC2)ccc2ccccc12	–	–
O=C(N/N=C/c1ccccc1)c1cc(-c2ccccc2)n[nH]1	–	–
CCc1ccc(-c2nn(CC(=O)NC3CCCC3)c3c2cnc2ccc(C)cc23)cc1	·	–
CN(C)c1ccc2nc3ccc(=[N+](C)C)cc-3sc2c1	·	–
Cc1oc2c(c1C(=O)NC(C)(C)C)C(=O)c1ccccc1C2=O	–	5.7
COc1ccc(Cn2nnc3c(=O)[nH]c(C4CCN(C(=O)c5ccc(C)cc5)CC4)nc32)cc1OC	·	–
Cc1noc(C(=O)N2CCC(Cc3ccccc3)CC2)c1Cl	–	–
O=c1c2c(nc3c(-c4ccccc4)c[nH]n13)CCC2	–	0.1
CC1(C)CC(=O)C2=C(C1)Nc1nc(N)[nH]c(=O)c1C2c1ccc(F)cc1 (stereo not drawn)	–	–
CC(=O)Nc1sc2c(c1C#N)CCC2	–	–
CCN1CCN(Cc2ccc(NC(=O)c3cc4ccc5cccnc5c4[nH]3)cc2)CC1	91	–
CCN(CC)C(=O)Cn1c(=O)n(Cc2ccccc2)c(=O)c2c3c(sc21)CCC3	–	–
O=C(OCC1CCCO1)c1c(Cl)cccc1Cl (stereo not drawn)	–	–
CCOC(=O)c1cc(/C(C)=N/NS(=O)(=O)c2cc(C(F)(F)F)cc(C(F)(F)F)c2)on1	–	–
CC(C)(CNC(=O)Cc1ccsc1)N1CCOCC1	–	–
O=C(Oc1c(Cl)cc(Cl)c2cccnc12)c1ccco1	–	1.7
CC1CCN(S(=O)(=O)c2ccc(NC(=O)Nc3ccccc3)cc2)CC1	–	31
O=C1/C(=C/c2cccnc2)c2ccccc2N1c1ccccc1	–	8.4
SMILES	S aureus helic	Sa growth 42C
CN1/C(=C/C#N)Sc2ccccc21	–	–
CN(C)c1ccc(O)c2c1C[C@H]1C[C@H]3[C@H](N(C)C)C(=O)C(C(N)=O)=C(O)[C@@]3(O)C(=O)C1=C2O	·	-0.4
COC(=O)c1scc2c(Oc3ccccc3)cc(C(F)(F)F)nc12	·	–
COC(=O)c1cc2ccsc2n1CC(=O)Nc1ccc(C)cc1Cl	–	–
Cc1cc(NCc2ccccc2Cl)n2cnnc2n1	·	–
Cc1cccc2nc(-c3ccco3)c(Nc3ccc4c(c3)OCO4)n12	·	–
O=C(Oc1ccccc1Cl)c1cc(-c2ccc3c(c2)OCCO3)on1	·	-0.1
COc1cccc2c1C(=O)c1c(O)c3c(c(O)c1C2=O)C[C@@](O)(C(=O)CO)C[C@@H]3O[C@H]1C[C@H](N)[C@H](O)[C@H](C)O1	·	1.8!
c1cc2c(cc1C1CCCCC1)c1c3n2CCCNC3CCC1 (stereo not drawn)	–	-0.8

High-throughput results as filed in PubChem.
